# The campaign covered roughly 16,000 compounds. About 5,800 (36%) were called active. Not shown: some 23% with an inconclusive outcome. The call rests on the fitted dose curve; in most records, active means well fitted curve in the direction sought with a large enough effect; inconclusive means small, poorly fitted or top-dose-only effect, or effect the other way; inactive means no such curve, though single readings can be large or run the other way. Some of the results follow.
# Molecular target: Cytochrome P450 2C19 (Homo sapiens) (UniProt P33261)
# Assay: Cytochrome panel assay with activity outcomes
# Conditions: recombinant CYP, pro-luciferin dealkylation, luminescence, p450-cyp2c19; series mostly up to 57.1 µM; activity, negative = inhibition: at the top concentration
# On the % scale 0 is the no-effect control and ±100 the full control effect.
# Chain of Cytochrome P450 2C19 (Homo sapiens) (P33261 whole entry, looked up): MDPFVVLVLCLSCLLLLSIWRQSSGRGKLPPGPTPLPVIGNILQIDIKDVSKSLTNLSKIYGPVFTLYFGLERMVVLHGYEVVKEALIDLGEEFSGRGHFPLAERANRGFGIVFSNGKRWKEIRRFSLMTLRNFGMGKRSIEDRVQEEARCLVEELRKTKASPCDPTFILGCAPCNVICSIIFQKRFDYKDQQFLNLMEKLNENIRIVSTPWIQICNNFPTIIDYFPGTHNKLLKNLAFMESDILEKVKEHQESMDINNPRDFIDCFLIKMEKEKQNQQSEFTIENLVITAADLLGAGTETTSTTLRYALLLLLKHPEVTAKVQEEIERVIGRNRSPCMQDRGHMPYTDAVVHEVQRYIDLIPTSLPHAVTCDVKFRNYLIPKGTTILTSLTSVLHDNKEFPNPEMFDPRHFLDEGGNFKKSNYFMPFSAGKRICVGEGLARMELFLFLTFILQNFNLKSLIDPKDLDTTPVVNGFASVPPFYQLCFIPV
SMILES,"activity, negative = inhibition",AC50
Cc1ccc(C)c(/C(=N\N=C(N)N)C2CC2)c1,-19.5% [at 11.4 µM] (inactive),–
C[C@H](N=C(NC#N)Nc1ccncc1)C(C)(C)C,5.2% (inactive),–
CC[C@@]1(O)C(=O)OCc2c1cc1n(c2=O)Cc2cc3c(CN(C)C)c(O)ccc3nc2-1,-16.8% [at 11.4 µM] (inactive),–
Cc1noc(C)c1C(=O)N1CCC2(CCCN(Cc3nccs3)C2)CC1,-39.5% (inactive),–
CCN(CC(=O)Nc1ccc([N+](=O)[O-])cc1OC)c1ccccc1,–,5.62 µM (active)
CCCCOC(=O)Nc1ccccc1C(=O)OC,–,14.1 µM (active)
CN1CCN(c2ncc3ncc(=O)n(C[C@H]4CCCO4)c3n2)CC1,-0.787% (inactive),–
COc1ccccc1-c1cc(N(C)Cc2ccco2)ncn1,–,3.98 µM (active)
O=C(Nc1ccc2c(c1)OCCO2)c1cc2sccc2n1Cc1ccccc1,–,3.16 µM (active)
CCCCn1nc2cc(C(=O)NCCCCc3ccccc3)ccc2c1OCC,–,22.4 µM (active)
CC(=O)OC[C@H]1O[C@@H](ON=C(C)C)[C@H](OC(C)=O)[C@@H](OC(C)=O)[C@H]1OC(C)=O,32.2% [at 11.4 µM] (inactive),–
N[C@@H]1[C@@H]2[C@@H]3C[C@H]4N(CC[C@@]14C(=O)C(=O)O)CC3=CCO[C@@H]2CC(=O)O,-13.5% [at 11.4 µM] (inactive),–
Cc1cccc(Cc2c(C)nc3nc(SCC(=O)NCc4ccco4)nn3c2C)c1,–,5.01 µM (active)
CCC(C)NC(=O)C1CCN(C(=O)c2ccccc2)CC1 (configuration not stated),-14.8% (inactive),–
Cn1c(=O)c2c(-c3cccc(F)c3)c3c(nc2n(C)c1=O)-c1ccccc1C3O (configuration not stated),-77.1% (inactive),–
O=C(Nc1ccccc1N1CCN(C(=O)c2ccccc2)CC1)c1cc(Br)ccc1Cl,–,3.16 µM (active)
O=C(O)c1cc(C(=O)C(=O)c2cc(C(=O)O)c(O)c3ccccc23)c2ccccc2c1O,-29.3% [at 11.4 µM] (inactive),–
COc1ccccc1CCn1c(=O)c(CCc2ccccc2)nc2cncnc21,–,3.16 µM (active)
Cc1ccc([N+](=O)[O-])cc1NC(=S)NC(=O)CC(C)(C)C,–,4.47 µM (active)
N#CCCn1nnc2ccccc21,-23.8% (inactive),–
C[C@H](O)[C@H](O)[C@@H]1CNc2nc(N)[nH]c(=O)c2N1,26.5% (inactive),–

SMILES,"activity, negative = inhibition",AC50
O=S(=O)(c1ccccc1)N1CCC2(CCCN(c3ccccc3)C2)CC1,–,1.58 µM (active)
CS(=O)(=O)N1CCC[C@@]2(CCN(C(=O)Nc3ccccc3)C2)C1,7.58% (inactive),–
COc1ncc2nc(-c3cccs3)c(=O)n(C)c2n1,2.77% (inactive),–
O=C(NCCCN1CCOCC1)c1cc2c(s1)CSC2,-22.2% (inactive),–
CC(C)(C)c1ccc(-c2nnc(SCc3ccc(Cl)cc3)n2-c2cccc(C(F)(F)F)c2)cc1,-28.9% [at 11.4 µM] (inactive),–
CNCCCC1c2ccccc2C=Cc2ccccc21,–,inactive
COC(=O)N1CCC[C@@]2(CCN(C(=O)Nc3cccc(F)c3)C2)C1,-41.5% (inactive),–
COc1ccc2c(c1)CCc1c(C(=O)N3CCCCCC3)noc1-2,–,11.2 µM (active)
CCOc1ccc(C(=O)Nc2cnn(Cc3ccc(Cl)c(Cl)c3)c2)cc1,–,3.55 µM (active)
COc1cc(/C=C/C(=O)Nc2cc(C(F)(F)F)ccc2Cl)cc(OC)c1OC,–,20 µM (active)
Cc1cccc(CNc2ncncc2-c2cccc(NS(C)(=O)=O)c2)c1,–,6.31 µM (active)
CC(=O)Nc1ccc(NC(=O)C2CCN(S(=O)(=O)c3cccc4nonc34)CC2)cc1,-27.7% (inactive),–
CCCCC1=NN2C(=N)CC(=O)N=C2S1,21.6% (inactive),–
COc1ccc(C(=O)n2nc(-c3ccccc3)nc2SC)cc1,-24.6% (inactive),–
CCOC(=O)CC(NC(=O)c1ccc(C)cc1)c1ccc(C)cc1 (configuration not stated),–,14.1 µM (active)
CN(C)S(=O)(=O)Oc1ccccc1C(=O)Nc1cccc(C(F)(F)F)c1,–,2 µM (active)
CCC(Sc1nc2cc3c(cc2c(=O)n1Cc1ccco1)OCO3)C(=O)Nc1cccc(OC)c1 (configuration not stated),–,7.08 µM (active)
COc1ccc(CN(CCN(C)C)c2ccccn2)cc1,20.1% (inactive),–
c1ccc2c(NC3CCNCC3)nc(-c3ccoc3)nc2c1,15.9% (inactive),–
c1ccc2cc(NCNc3ccc4ccccc4c3)ccc2c1,–,2.51 µM (active)
O=C(COc1ccccc1Cl)NC(=S)Nc1cccc(NC(=O)c2ccccc2Cl)c1,–,0.631 µM (active)

SMILES,"activity, negative = inhibition",AC50
CCOCC(=O)Nc1cc(C(=O)Nc2ccccc2)ccc1Cl,–,10 µM (active)
COc1ccc([N+](=O)[O-])cc1N(CC(O)CN(CC(C)C)CC(C)C)S(=O)(=O)c1ccccc1 (configuration not stated),–,6.31 µM (active)
Oc1ccc(-c2[nH]ncc2-c2ccc(Cl)cc2)c(O)c1,–,0.251 µM (active)
Cc1nc2sc(C#N)c(N)c2c2c1CCCC2,–,11.2 µM (active)
Nc1nc(SCc2ccc([N+](=O)[O-])cc2)c2ncn([C@@H]3O[C@@H](CO)[C@@H](O)[C@H]3O)c2n1,-25.4% (inactive),–
CCCCCCCCCCCCCC(=O)O[C@H](CC(=O)O)C[N+](C)(C)C,-17.7% (inactive),–
COc1cccc(/C=N/NC(=O)c2c(-c3ccccc3)noc2C)c1,–,2 µM (active)
Cc1cccc(Nc2cc(Cl)nc(SCC(=O)O)n2)c1C,-19.1% (inactive),–
CCS(=O)(=O)N1CCN(c2c(Cl)cccc2[N+](=O)[O-])CC1,–,10 µM (active)
Cc1ccc(COc2ccc(Br)cc2/C=N/O)cc1,–,1 µM (active)
N[C@H](CCC(=O)NCC(=O)O)C(=O)O,-14.1% (inactive),–
CCOC(=O)C(=CNCC(=O)O)C(=O)OCC,-8.91% (inactive),–
Cc1ccc(C2/C(=C(/O)c3ccc(Cl)cc3)C(=O)C(=O)N2CC2CCCO2)o1 (configuration not stated),-16.5% (inactive),–
CSc1nc(O)c(Cc2ccccc2)c(=O)[nH]1,-4.58% (inactive),–
CCOC(=O)c1oc2ccccc2c1NC(=O)c1ccc2c(c1)OCO2,–,2.82 µM (active)
Cc1noc(C)c1-c1ccc2ncnc(NC3CCNCC3)c2c1,–,15.8 µM (active)
CN1CCN(c2ncc3nc(-c4cccc(C#N)c4)c(=O)n(CCC#N)c3n2)CC1,11.8% (inactive),–
O=C(CCn1c(=S)[nH]c2ccccc2c1=O)NCCCN1CCOCC1,-13.4% (inactive),–
COc1ccc(NC(=O)N2CCC3(CC2)CCN(S(C)(=O)=O)CC3)cc1,–,3.16 µM (active)
COCCCNC(=O)c1ccc2c(=O)n(CC3CCCO3)c(=S)[nH]c2c1 (configuration not stated),12% (inactive),–

# Source: PubChem BioAssay AID1851 (National Center for Advancing Translational Sciences (NCATS), 2009)
